In paper PMC8384837, “Expanding the binding specificity for RNA recognition by a PUF domain”:
Changes are numbered by the printed parent chain.

What was measured:
Assay in all cases: yeast three-hybrid, YBZ-1, SC-Leu-His + 0.5 mM 3-AT, 4 days
Conditions in all cases: tags: N-Gal4 AD-HA kept; label: inside an RPR1-promoter hybrid RNA with tandem MS2 sites; ssRNA
PUM1 PUF domain R5-GGR = PUM1 PUF domain R5-GGR (Homo sapiens, UniProt Q14671 828-1176, C1007G;R1008G;Q1011R)
In short: (§1)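 Each repeat of the Pumilio-1 PUF domain was randomized at its three base-contacting residues, and these libraries were co-expressed from a centromeric plasmid with matching RNA elements in strain YBZ-1. After four days on SC-Leu (input) or SC-Leu-His + 0.5 mM 3-AT (selection), the repeat regions were PCR-amplified and Illumina-sequenced. The interaction score compares variant frequency between input and selection as a log change, computed in log2 with a pseudocount of 1 for absent variants.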

PUM1 PUF domain R5-RHF = PUM1 PUF domain R5-RHF (Homo sapiens, UniProt Q14671 828-1176, C1007R;R1008H;Q1011F)
In short: as §1

PUM1 PUF domain R5-KPC = PUM1 PUF domain R5-KPC (Homo sapiens, UniProt Q14671 828-1176, C1007K;R1008P;Q1011C)
In short: as §1

PUM1 PUF domain R5-DRC = PUM1 PUF domain R5-DRC (Homo sapiens, UniProt Q14671 828-1176, C1007D;Q1011C)
In short: as §1

PUM1 PUF domain R2-RVE = PUM1 PUF domain R2-RVE (Homo sapiens, UniProt Q14671 828-1176, N899R;Y900V;Q903E)
In short: as §1

PUM1 PUF domain R6-EWC = target: T1, PUM1 PUF domain R6-EWC (Homo sapiens, UniProt Q14671 828-1176, N1043E;Y1044W;Q1047C)
T1 sequence: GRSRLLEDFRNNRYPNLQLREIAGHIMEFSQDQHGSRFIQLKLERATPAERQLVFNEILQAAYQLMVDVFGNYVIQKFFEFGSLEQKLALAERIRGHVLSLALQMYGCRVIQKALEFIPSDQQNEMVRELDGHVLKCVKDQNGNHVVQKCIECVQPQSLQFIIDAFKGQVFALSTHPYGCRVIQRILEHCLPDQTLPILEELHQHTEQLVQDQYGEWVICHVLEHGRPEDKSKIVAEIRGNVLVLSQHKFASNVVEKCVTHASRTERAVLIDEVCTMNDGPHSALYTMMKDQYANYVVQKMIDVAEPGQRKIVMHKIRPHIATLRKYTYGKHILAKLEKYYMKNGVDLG
In short: as §1

PUM1 PUF domain R1-KGS = PUM1 PUF domain R1-KGS (Homo sapiens, UniProt Q14671 828-1176, S863K;R864G;Q867S)
In short: as §1

PUM1 PUF domain R7-RIQ = PUM1 PUF domain R7-RIQ (Homo sapiens, UniProt Q14671 828-1176, S1079R;N1080I;E1083Q)
In short: as §1

PUM1 PUF domain R7-KYR = PUM1 PUF domain R7-KYR (Homo sapiens, UniProt Q14671 828-1176, S1079K;N1080Y;E1083R)
In short: as §1

PUM1 PUF domain R8-RFT = PUM1 PUF domain R8-RFT (Homo sapiens, UniProt Q14671 828-1176, N1122R;Y1123F;Q1126T)
In short: as §1

PUM1 PUF domain R8-HWG = PUM1 PUF domain R8-HWG (Homo sapiens, UniProt Q14671 828-1176, N1122H;Y1123W;Q1126G)
In short: as §1

PUM1 PUF domain R8-YHR = PUM1 PUF domain R8-YHR (Homo sapiens, UniProt Q14671 828-1176, N1122Y;Y1123H;Q1126R)
In short: as §1

PUM1 PUF domain R8-LYC = PUM1 PUF domain R8-LYC (Homo sapiens, UniProt Q14671 828-1176, N1122L;Q1126C)
In short: as §1

PUM1 PUF domain R4-ACG = PUM1 PUF domain R4-ACG (Homo sapiens, UniProt Q14671 828-1176, N971A;H972C;Q975G)
In short: as §1

PUM1 PUF domain R4-PFN = PUM1 PUF domain R4-PFN (Homo sapiens, UniProt Q14671 828-1176, N971P;H972F;Q975N)
In short: as §1

PUM1 PUF domain R4-GRA = PUM1 PUF domain R4-GRA (Homo sapiens, UniProt Q14671 828-1176, N971G;H972R;Q975A)
In short: as §1

PUM1 PUF domain R3-EWS = PUM1 PUF domain R3-EWS (Homo sapiens, UniProt Q14671 828-1176, C935E;R936W;Q939S)
In short: as §1

PUM1 PUF domain R3-GRP = PUM1 PUF domain R3-GRP (Homo sapiens, UniProt Q14671 828-1176, C935G;Q939P)
In short: as §1

PUM1 PUF domain R3-SRC = PUM1 PUF domain R3-SRC (Homo sapiens, UniProt Q14671 828-1176, C935S;Q939C)
In short: as §1

PUM1 PUF domain R6-HYL = target: T2, PUM1 PUF domain R6-HYL (Homo sapiens, UniProt Q14671 828-1176, N1043H;Q1047L)
T2 sequence: T1 sequence with E216H, W217Y, C220L
In short: as §1

PUM1 PUF domain R4-ACG, sequence (Q14671 828-1176 N971A/H972C/Q975G): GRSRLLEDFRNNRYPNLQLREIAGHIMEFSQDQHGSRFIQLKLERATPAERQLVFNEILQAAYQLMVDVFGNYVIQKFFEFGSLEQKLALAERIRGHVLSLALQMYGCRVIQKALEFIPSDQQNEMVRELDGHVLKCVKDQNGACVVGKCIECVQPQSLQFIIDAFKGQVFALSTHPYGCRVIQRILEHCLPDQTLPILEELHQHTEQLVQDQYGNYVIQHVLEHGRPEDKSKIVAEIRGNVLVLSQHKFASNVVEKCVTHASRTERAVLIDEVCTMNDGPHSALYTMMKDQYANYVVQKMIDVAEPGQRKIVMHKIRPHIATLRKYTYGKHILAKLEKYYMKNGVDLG
PUM1 PUF domain R4-GRA, sequence (Q14671 828-1176 N971G/H972R/Q975A): as the sequence (Q14671 828-1176 N971A/H972C/Q975G) above, with A144G, C145R, G148A counted along it
PUM1 PUF domain R5-RHF, sequence (Q14671 828-1176 C1007R/R1008H/Q1011F): as the sequence (Q14671 828-1176 N971A/H972C/Q975G) above, with A144N, C145H, G148Q, C180R, R181H, Q184F counted along it
PUM1 PUF domain R1-KGS, sequence (Q14671 828-1176 S863K/R864G/Q867S): as the sequence (Q14671 828-1176 N971A/H972C/Q975G) above, with S36K, R37G, Q40S, A144N, C145H, G148Q counted along it
PUM1 PUF domain R8-HWG, sequence (Q14671 828-1176 N1122H/Y1123W/Q1126G): as the sequence (Q14671 828-1176 N971A/H972C/Q975G) above, with A144N, C145H, G148Q, N295H, Y296W, Q299G counted along it
PUM1 PUF domain R8-RFT, sequence (Q14671 828-1176 N1122R/Y1123F/Q1126T): as the sequence (Q14671 828-1176 N971A/H972C/Q975G) above, with A144N, C145H, G148Q, N295R, Y296F, Q299T counted along it
PUM1 PUF domain R5-GGR, sequence (Q14671 828-1176 C1007G/R1008G/Q1011R): as the sequence (Q14671 828-1176 N971A/H972C/Q975G) above, with A144N, C145H, G148Q, C180G, R181G, Q184R counted along it
PUM1 PUF domain R8-YHR, sequence (Q14671 828-1176 N1122Y/Y1123H/Q1126R): as the sequence (Q14671 828-1176 N971A/H972C/Q975G) above, with A144N, C145H, G148Q, N295Y, Y296H, Q299R counted along it
PUM1 PUF domain R4-PFN, sequence (Q14671 828-1176 N971P/H972F/Q975N): as the sequence (Q14671 828-1176 N971A/H972C/Q975G) above, with A144P, C145F, G148N counted along it
PUM1 PUF domain R2-RVE, sequence (Q14671 828-1176 N899R/Y900V/Q903E): as the sequence (Q14671 828-1176 N971A/H972C/Q975G) above, with N72R, Y73V, Q76E, A144N, C145H, G148Q counted along it

“GGCUAGAACUAGUGGAUCCCCCGGCGCCCGGCGGCUCGAGCCCGGGUAAGUGUCAAUAGUCUGCAUGCCGCCGGGCGCCAUGCCUGCAGGUCGACUCUAGAAAACAUG” was tested, and the binding signal (PUM1 PUF domain R5-GGR) was 4.92 log2 enrichment (interaction score), the binding signal (PUM1 PUF domain R5-RHF) was 2.99 log2 enrichment (interaction score) and the binding signal (PUM1 PUF domain R5-KPC) was 4.19 log2 enrichment (interaction score). For the same sequence, the binding signal (PUM1 PUF domain R5-DRC) was 3.58 log2 enrichment (interaction score).
With “GGCUAGAACUAGUGGAUCCCCCGGCGCCCGGCGGCUCGAGCCCGGGUAAGUGUAAAGAGUCUGCAUGCCGCCGGGCGCCAUGCCUGCAGGUCGACUCUAGAAAACAUG” the binding signal (PUM1 PUF domain R2-RVE) was 2.9 log2 enrichment (interaction score).
“GGCUAGAACUAGUGGAUCCCCCGGCGCCCGGCGGCUCGAGCCCGGGUAAGUGGAAAUAGUCUGCAUGCCGCCGGGCGCCAUGCCUGCAGGUCGACUCUAGAAAACAUG” was tested, and the binding signal (PUM1 PUF domain R6-EWC) was 3.23 log2 enrichment (interaction score).
For “GGCUAGAACUAGUGGAUCCCCCGGCGCCCGGCGGCUCGAGCCCGGGUAAGUGUAAAUUGUCUGCAUGCCGCCGGGCGCCAUGCCUGCAGGUCGACUCUAGAAAACAUG”, the binding signal (PUM1 PUF domain R1-KGS) was 4.48 log2 enrichment (interaction score).
With “GGCUAGAACUAGUGGAUCCCCCGGCGCCCGGCGGCUCGAGCCCGGGUAAGUGUUAAUAGUCUGCAUGCCGCCGGGCGCCAUGCCUGCAGGUCGACUCUAGAAAACAUG” the binding signal (PUM1 PUF domain R5-GGR) was 1.88 log2 enrichment (interaction score), the binding signal (PUM1 PUF domain R5-RHF) was 3.71 log2 enrichment (interaction score) and the binding signal (PUM1 PUF domain R5-DRC) was 4.23 log2 enrichment (interaction score).
With “GGCUAGAACUAGUGGAUCCCCCGGCGCCCGGCGGCUCGAGCCCGGGUAAGUUUAAAUAGUCUGCAUGCCGCCGGGCGCCAUGCCUGCAGGUCGACUCUAGAAAACAUG” the binding signal (PUM1 PUF domain R7-RIQ) was 4.25 log2 enrichment (interaction score).
“GGCUAGAACUAGUGGAUCCCCCGGCGCCCGGCGGCUCGAGCCCGGGUAAGUCUAAAUAGUCUGCAUGCCGCCGGGCGCCAUGCCUGCAGGUCGACUCUAGAAAACAUG” was tested, and the binding signal (PUM1 PUF domain R7-KYR) was 5.86 log2 enrichment (interaction score).
In the case of “GGCUAGAACUAGUGGAUCCCCCGGCGCCCGGCGGCUCGAGCCCGGGUAAGCGUAAAUAGUCUGCAUGCCGCCGGGCGCCAUGCCUGCAGGUCGACUCUAGAAAACAUG”, the binding signal (PUM1 PUF domain R8-RFT) is reported as 5.64 log2 enrichment (interaction score), the binding signal (PUM1 PUF domain R8-HWG) is reported as 4.11 log2 enrichment (interaction score) and the binding signal (PUM1 PUF domain R8-YHR) is reported as 3.34 log2 enrichment (interaction score). The binding signal (PUM1 PUF domain R8-LYC) was 2.73 log2 enrichment (interaction score).
With “GGCUAGAACUAGUGGAUCCCCCGGCGCCCGGCGGCUCGAGCCCGGGUAAGUGUAUAUAGUCUGCAUGCCGCCGGGCGCCAUGCCUGCAGGUCGACUCUAGAAAACAUG” the binding signal (PUM1 PUF domain R4-ACG) was 0.66 log2 enrichment (interaction score), the binding signal (PUM1 PUF domain R4-PFN) was 6.39 log2 enrichment (interaction score) and the binding signal (PUM1 PUF domain R4-GRA) was 2.46 log2 enrichment (interaction score).
With “GGCUAGAACUAGUGGAUCCCCCGGCGCCCGGCGGCUCGAGCCCGGGUAAGUAUAAAUAGUCUGCAUGCCGCCGGGCGCCAUGCCUGCAGGUCGACUCUAGAAAACAUG” the binding signal (PUM1 PUF domain R7-KYR) was 3.64 log2 enrichment (interaction score).
In the case of “GGCUAGAACUAGUGGAUCCCCCGGCGCCCGGCGGCUCGAGCCCGGGUAAGUGUAAAUCGUCUGCAUGCCGCCGGGCGCCAUGCCUGCAGGUCGACUCUAGAAAACAUG”, the binding signal (PUM1 PUF domain R1-KGS) is reported as 5.23 log2 enrichment (interaction score).
“GGCUAGAACUAGUGGAUCCCCCGGCGCCCGGCGGCUCGAGCCCGGGUAAGUGUAAGUAGUCUGCAUGCCGCCGGGCGCCAUGCCUGCAGGUCGACUCUAGAAAACAUG” was tested, and the binding signal (PUM1 PUF domain R3-EWS) was 5.34 log2 enrichment (interaction score), the binding signal (PUM1 PUF domain R3-GRP) was 3.91 log2 enrichment (interaction score) and the binding signal (PUM1 PUF domain R3-SRC) was 4.05 log2 enrichment (interaction score).
With “GGCUAGAACUAGUGGAUCCCCCGGCGCCCGGCGGCUCGAGCCCGGGUAAGUGUAAUUAGUCUGCAUGCCGCCGGGCGCCAUGCCUGCAGGUCGACUCUAGAAAACAUG” the binding signal (PUM1 PUF domain R3-EWS) was 4.58 log2 enrichment (interaction score), the binding signal (PUM1 PUF domain R3-GRP) was 2.44 log2 enrichment (interaction score) and the binding signal (PUM1 PUF domain R3-SRC) was 2.75 log2 enrichment (interaction score).
“GGCUAGAACUAGUGGAUCCCCCGGCGCCCGGCGGCUCGAGCCCGGGUAAGUGUAAAUAGUCUGCAUGCCGCCGGGCGCCAUGCCUGCAGGUCGACUCUAGAAAACAUG” was tested, and the binding signal (PUM1 PUF domain R4-ACG) was 3.13 log2 enrichment (interaction score), the binding signal (PUM1 PUF domain R8-RFT) was 4.66 log2 enrichment (interaction score) and the binding signal (PUM1 PUF domain R8-HWG) was 4.47 log2 enrichment (interaction score). For the same sequence, the binding signal (PUM1 PUF domain R4-GRA) was 4.39 log2 enrichment (interaction score), the binding signal (PUM1 PUF domain R3-EWS) was 3.46 log2 enrichment (interaction score) and the binding signal (PUM1 PUF domain R6-HYL) was 3.8 log2 enrichment (interaction score). The binding signal (PUM1 PUF domain R3-GRP) was 4.87 log2 enrichment (interaction score), the binding signal (PUM1 PUF domain R3-SRC) was 2.73 log2 enrichment (interaction score) and the binding signal (PUM1 PUF domain R7-KYR) was 2.75 log2 enrichment (interaction score). For the same sequence, the binding signal (PUM1 PUF domain R5-DRC) was 3.83 log2 enrichment (interaction score).
For “GGCUAGAACUAGUGGAUCCCCCGGCGCCCGGCGGCUCGAGCCCGGGUAAGUGUACAUAGUCUGCAUGCCGCCGGGCGCCAUGCCUGCAGGUCGACUCUAGAAAACAUG”, the binding signal (PUM1 PUF domain R4-ACG) was 1.1 log2 enrichment (interaction score) and the binding signal (PUM1 PUF domain R4-GRA) was 1.92 log2 enrichment (interaction score).
